# Experimental data taken from publication PMC7862700, “An all-to-all approach to the identification of sequence-specific readers for epigenetic DNA modifications on cytosine”.
# Legend:
# Test in all cases: DAPPL (digital affinity profiling via proximity ligation, sequencing); 10 mM Tris-HCl pH 7.5, 50 mM NaCl, 1 mM DTT, 4% glycerol, room temperature, 30 min; GST-TFs on glutathione beads, 16-mer random dsDNA library, 0.1% formaldehyde crosslink after washing; high values mean tight binding
# [1] = target: T1, ELK1 (Homo sapiens, UniProt P19419 1-428); details: protein: recombinant; tags: N-terminal GST; dsDNA, one strand shown
# T1 sequence: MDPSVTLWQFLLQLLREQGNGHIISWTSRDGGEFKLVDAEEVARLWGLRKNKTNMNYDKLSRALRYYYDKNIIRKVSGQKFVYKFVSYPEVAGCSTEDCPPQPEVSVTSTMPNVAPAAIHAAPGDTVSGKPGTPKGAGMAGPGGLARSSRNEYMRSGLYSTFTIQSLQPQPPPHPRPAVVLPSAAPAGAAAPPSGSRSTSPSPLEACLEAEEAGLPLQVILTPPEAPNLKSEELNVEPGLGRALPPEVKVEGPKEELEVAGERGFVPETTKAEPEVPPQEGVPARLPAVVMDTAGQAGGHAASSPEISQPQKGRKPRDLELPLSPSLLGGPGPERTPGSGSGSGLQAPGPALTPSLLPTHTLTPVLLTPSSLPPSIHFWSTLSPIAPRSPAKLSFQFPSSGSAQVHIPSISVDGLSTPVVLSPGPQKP
# Method in brief: (§1)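 In yeast, human transcription factors were expressed with a GST fusion, then pulled down on glutathione beads and given DNA barcodes. Pooled with a tag-only sample, they were exposed to 200 nmole of a 16-mer random double-stranded DNA library (Tris/NaCl/DTT/glycerol buffer, room temperature, 30 min), washed, crosslinked with 0.1% formaldehyde, proximity-ligated using BsaI/T4 ligase for 1 h at 37 °C, PCR-amplified and read on an Illumina NextSeq500. Each hexamer's frequency of reads for a factor, divided by the matching frequency for the tag-only sample, gives the binding signal.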
# [2] = target: T2, EHF (Homo sapiens, UniProt Q9NZC4 1-300); details: protein: recombinant; tags: N-terminal GST; dsDNA, one strand shown
# T2 sequence: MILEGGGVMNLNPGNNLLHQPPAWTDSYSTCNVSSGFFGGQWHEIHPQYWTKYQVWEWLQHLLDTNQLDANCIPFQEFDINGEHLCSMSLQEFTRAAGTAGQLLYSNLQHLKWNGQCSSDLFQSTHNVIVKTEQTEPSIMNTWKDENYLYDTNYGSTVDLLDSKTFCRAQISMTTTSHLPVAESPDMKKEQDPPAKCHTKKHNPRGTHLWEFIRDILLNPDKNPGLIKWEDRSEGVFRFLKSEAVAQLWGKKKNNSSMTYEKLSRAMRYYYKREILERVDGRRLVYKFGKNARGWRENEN
# Method in brief: as §1
# [3] = target: T3, ELK3 (Homo sapiens, UniProt P41970 1-407); details: protein: recombinant; tags: N-terminal GST; dsDNA, one strand shown
# T3 sequence: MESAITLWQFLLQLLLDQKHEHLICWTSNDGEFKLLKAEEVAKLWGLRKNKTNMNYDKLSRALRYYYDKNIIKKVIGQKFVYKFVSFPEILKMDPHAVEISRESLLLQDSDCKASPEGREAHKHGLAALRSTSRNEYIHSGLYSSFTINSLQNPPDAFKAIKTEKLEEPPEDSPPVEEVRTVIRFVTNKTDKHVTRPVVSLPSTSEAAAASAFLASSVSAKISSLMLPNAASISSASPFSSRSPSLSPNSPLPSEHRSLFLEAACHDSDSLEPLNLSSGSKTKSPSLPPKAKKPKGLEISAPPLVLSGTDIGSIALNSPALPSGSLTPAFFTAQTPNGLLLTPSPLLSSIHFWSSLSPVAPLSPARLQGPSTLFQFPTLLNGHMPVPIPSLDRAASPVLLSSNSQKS
# Method in brief: as §1
# [4] = target: HSF1 (Homo sapiens, UniProt Q00613 1-529); details: protein: recombinant; tags: N-terminal GST; chain copies: 3; dsDNA, one strand shown
# Method in brief: as §1
# [5] = target: T4, SPIC (Homo sapiens, UniProt Q8N5J4 1-248); details: protein: recombinant; tags: N-terminal GST; dsDNA, one strand shown
# T4 sequence: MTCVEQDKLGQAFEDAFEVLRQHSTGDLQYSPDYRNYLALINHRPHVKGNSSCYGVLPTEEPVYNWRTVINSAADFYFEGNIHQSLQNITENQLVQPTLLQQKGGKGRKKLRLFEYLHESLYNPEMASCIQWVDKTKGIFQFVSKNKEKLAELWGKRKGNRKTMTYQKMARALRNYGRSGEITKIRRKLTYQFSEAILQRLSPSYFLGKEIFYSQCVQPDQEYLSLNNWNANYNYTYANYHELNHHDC
# Method in brief: as §1
# [6] = target: T5, ELK4 (Homo sapiens, UniProt P28324-2 1-405); details: protein: recombinant; tags: N-terminal GST; dsDNA, one strand shown
# T5 sequence: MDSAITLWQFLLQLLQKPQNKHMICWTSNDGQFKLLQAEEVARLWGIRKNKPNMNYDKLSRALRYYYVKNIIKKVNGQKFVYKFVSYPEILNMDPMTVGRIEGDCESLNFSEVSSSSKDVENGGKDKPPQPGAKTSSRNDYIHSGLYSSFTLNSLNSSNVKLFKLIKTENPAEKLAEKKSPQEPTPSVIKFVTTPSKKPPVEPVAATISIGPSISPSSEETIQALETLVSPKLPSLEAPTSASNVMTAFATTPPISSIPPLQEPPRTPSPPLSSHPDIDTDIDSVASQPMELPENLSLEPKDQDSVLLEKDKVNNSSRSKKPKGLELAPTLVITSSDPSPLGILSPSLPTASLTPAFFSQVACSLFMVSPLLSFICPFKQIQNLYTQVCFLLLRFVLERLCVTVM
# Method in brief: as §1
# [7] = target: CRX (Homo sapiens, UniProt O43186 1-299); details: protein: recombinant; tags: N-terminal GST; dsDNA, one strand shown
# Method in brief: as §1
# [8] = target: SPIB (Homo sapiens, UniProt Q01892 1-262); details: protein: recombinant; tags: N-terminal GST; dsDNA, one strand shown
# Method in brief: as §1
# [9] = target: ELF4 (Homo sapiens, UniProt Q99607 1-663); details: protein: recombinant; tags: N-terminal GST; dsDNA, one strand shown
# Method in brief: as §1
# [10] = target: T6, ETV2 (Homo sapiens, UniProt O00321 1-342); details: protein: recombinant; tags: N-terminal GST; dsDNA, one strand shown
# T6 sequence: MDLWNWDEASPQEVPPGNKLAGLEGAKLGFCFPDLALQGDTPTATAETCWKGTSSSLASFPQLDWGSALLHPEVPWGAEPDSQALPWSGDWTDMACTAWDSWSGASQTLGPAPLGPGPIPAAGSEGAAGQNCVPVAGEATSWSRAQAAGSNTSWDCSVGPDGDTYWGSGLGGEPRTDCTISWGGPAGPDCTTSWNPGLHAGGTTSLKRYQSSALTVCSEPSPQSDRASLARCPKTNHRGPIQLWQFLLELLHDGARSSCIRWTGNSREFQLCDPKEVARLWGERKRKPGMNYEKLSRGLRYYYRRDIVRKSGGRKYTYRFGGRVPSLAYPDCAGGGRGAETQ
# Method in brief: as §1
# [11] = target: T7, ELF3 (Homo sapiens, UniProt P78545 1-371); details: protein: recombinant; tags: N-terminal GST; dsDNA, one strand shown
# T7 sequence: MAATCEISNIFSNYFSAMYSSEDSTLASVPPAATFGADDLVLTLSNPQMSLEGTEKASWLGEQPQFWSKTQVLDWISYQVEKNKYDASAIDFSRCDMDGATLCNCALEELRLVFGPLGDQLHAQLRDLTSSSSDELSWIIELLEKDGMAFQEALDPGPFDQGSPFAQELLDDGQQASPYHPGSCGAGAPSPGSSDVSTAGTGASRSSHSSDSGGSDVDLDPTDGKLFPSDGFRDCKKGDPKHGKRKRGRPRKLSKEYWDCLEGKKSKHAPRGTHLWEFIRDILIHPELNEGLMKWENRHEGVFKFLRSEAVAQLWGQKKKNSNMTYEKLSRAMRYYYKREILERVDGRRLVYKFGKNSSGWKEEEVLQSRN
# Method in brief: as §1
# [12] = target: ETV1 (Homo sapiens, UniProt P50549 1-477); details: protein: recombinant; tags: N-terminal GST; dsDNA, one strand shown
# Method in brief: as §1
# [13] = target: T8, ETV3L (Homo sapiens, UniProt Q6ZN32 1-361); details: protein: recombinant; tags: N-terminal GST; dsDNA, one strand shown
# T8 sequence: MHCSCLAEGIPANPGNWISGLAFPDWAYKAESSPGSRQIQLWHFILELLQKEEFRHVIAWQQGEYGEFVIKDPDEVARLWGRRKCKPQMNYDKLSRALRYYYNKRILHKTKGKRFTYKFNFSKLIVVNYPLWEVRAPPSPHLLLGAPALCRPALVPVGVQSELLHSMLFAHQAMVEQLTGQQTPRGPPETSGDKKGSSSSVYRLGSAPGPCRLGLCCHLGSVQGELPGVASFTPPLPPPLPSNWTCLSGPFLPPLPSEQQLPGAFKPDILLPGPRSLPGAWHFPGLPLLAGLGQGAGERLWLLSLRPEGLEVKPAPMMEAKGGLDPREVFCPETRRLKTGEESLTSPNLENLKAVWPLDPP
# Method in brief: as §1
# [14] = target: T9, ETS2 (Homo sapiens, UniProt P15036 1-469); details: protein: recombinant; tags: N-terminal GST; dsDNA, one strand shown
# T9 sequence: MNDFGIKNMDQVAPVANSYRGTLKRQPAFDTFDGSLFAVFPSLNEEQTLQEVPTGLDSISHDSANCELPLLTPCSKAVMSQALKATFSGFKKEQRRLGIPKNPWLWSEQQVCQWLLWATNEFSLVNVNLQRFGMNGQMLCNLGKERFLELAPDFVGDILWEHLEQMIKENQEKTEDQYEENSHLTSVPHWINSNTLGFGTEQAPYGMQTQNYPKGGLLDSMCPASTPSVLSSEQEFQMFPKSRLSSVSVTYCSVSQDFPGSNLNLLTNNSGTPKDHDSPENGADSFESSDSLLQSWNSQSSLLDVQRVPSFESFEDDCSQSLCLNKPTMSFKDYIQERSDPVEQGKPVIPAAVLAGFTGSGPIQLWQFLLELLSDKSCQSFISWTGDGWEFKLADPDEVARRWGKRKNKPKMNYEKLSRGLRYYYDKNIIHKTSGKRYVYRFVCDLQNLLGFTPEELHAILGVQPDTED
# Method in brief: as §1
# [15] = target: T10, SPDEF (Homo sapiens, UniProt O95238 1-335); details: protein: recombinant; tags: N-terminal GST; dsDNA, one strand shown
# T10 sequence: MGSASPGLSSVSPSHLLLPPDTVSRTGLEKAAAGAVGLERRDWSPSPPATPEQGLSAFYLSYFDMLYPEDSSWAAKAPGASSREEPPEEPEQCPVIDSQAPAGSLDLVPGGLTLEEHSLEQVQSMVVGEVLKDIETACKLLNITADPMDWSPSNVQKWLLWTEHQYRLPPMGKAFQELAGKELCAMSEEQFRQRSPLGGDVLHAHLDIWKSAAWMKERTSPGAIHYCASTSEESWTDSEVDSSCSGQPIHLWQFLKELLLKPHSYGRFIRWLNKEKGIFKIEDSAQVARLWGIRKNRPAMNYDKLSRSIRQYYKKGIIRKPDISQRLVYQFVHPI
# Method in brief: as §1
# [16] = target: T11, ETV7 (Homo sapiens, UniProt Q9Y603 1-341); details: protein: recombinant; tags: N-terminal GST; dsDNA, one strand shown
# T11 sequence: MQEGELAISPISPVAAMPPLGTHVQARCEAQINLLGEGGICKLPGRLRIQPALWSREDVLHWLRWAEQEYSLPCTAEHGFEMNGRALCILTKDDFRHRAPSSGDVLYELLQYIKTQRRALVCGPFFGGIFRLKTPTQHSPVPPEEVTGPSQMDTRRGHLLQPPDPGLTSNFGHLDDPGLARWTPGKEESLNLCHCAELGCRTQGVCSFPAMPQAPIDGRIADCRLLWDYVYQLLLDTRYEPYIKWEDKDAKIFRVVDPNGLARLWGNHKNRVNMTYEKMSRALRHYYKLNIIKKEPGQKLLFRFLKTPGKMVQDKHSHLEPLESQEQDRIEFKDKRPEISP
# Method in brief: as §1
# [17] = target: T12, ETV3 (Homo sapiens, UniProt P41162-2 1-143); details: protein: recombinant; tags: N-terminal GST; dsDNA, one strand shown
# T12 sequence: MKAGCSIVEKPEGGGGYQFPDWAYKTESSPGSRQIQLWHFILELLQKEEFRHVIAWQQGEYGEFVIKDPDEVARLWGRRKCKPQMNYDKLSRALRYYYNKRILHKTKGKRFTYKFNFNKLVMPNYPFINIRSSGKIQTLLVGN
# Method in brief: as §1
# Chain of HSF1 (Q00613 whole entry): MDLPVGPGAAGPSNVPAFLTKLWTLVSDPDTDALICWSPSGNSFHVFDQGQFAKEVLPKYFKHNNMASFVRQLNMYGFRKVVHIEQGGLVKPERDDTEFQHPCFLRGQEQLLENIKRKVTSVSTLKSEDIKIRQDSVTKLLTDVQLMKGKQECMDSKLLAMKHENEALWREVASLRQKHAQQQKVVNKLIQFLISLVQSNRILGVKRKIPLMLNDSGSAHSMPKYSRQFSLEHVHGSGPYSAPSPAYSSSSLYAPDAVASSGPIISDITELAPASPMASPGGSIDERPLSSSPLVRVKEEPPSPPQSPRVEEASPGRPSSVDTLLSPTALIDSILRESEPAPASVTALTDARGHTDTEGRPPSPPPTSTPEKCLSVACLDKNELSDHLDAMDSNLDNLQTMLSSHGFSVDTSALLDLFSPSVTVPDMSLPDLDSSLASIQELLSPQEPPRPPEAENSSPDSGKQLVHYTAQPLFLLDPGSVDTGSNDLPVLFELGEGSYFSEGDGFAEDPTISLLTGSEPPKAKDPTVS
# Chain of CRX (O43186 whole entry): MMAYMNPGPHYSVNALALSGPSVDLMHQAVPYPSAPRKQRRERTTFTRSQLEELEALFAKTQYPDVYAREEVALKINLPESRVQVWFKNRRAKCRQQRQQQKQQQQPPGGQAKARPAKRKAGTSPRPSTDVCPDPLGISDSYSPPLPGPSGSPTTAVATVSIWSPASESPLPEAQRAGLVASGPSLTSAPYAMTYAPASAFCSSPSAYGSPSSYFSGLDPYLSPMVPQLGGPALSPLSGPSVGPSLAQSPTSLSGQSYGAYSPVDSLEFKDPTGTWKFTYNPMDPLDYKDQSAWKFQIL
# Chain of SPIB (Q01892 whole entry): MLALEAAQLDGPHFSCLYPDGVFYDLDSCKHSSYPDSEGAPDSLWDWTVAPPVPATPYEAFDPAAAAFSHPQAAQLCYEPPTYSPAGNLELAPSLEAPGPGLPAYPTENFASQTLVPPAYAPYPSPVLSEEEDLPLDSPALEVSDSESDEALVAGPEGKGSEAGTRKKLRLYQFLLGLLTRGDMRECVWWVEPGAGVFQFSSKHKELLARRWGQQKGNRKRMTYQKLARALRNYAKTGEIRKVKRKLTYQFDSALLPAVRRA
# Chain of ETV1 (P50549 whole entry): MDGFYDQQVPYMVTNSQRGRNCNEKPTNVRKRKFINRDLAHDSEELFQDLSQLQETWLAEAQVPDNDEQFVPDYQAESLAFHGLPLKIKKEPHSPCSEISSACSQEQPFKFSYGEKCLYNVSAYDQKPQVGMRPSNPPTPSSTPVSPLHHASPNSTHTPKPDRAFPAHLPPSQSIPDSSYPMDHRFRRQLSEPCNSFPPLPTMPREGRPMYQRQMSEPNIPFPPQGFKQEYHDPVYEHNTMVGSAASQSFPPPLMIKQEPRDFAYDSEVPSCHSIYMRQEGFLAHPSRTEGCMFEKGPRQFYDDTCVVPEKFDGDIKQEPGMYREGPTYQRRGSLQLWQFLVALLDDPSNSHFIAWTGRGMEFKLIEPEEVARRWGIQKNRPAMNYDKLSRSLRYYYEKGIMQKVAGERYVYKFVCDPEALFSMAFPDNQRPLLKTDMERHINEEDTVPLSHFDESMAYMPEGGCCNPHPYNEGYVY
# Chain of ELF4 (Q99607 whole entry): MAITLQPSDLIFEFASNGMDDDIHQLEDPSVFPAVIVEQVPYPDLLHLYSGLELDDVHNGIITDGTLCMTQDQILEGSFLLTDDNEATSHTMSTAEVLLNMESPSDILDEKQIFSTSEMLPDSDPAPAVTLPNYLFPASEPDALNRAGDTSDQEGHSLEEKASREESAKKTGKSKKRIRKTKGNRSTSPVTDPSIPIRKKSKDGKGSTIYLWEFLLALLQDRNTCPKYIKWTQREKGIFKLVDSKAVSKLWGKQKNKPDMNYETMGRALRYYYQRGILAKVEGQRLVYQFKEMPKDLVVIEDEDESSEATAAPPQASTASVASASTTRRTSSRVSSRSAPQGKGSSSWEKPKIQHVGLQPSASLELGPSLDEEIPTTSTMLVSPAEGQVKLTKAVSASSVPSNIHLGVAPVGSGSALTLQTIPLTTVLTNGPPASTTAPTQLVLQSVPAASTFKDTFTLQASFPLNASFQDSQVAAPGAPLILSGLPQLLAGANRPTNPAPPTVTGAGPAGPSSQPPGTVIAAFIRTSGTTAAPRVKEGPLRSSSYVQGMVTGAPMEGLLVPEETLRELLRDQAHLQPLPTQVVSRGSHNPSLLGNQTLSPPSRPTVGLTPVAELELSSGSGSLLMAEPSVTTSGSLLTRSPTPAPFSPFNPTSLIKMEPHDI
sequence,measurement,setting,value
TCCAGC,binding signal,[1],"1.03 fold enrichment (6-mer frequency, TF over GST control)"
same,binding signal,[2],"1.04 fold enrichment (6-mer frequency, TF over GST control)"
same,binding signal,[3],"1.07 fold enrichment (6-mer frequency, TF over GST control)"
same,binding signal,[4],"1.44 fold enrichment (6-mer frequency, TF over GST control)"
same,binding signal,[5],"1.06 fold enrichment (6-mer frequency, TF over GST control)"
same,binding signal,[6],"1.17 fold enrichment (6-mer frequency, TF over GST control)"
same,binding signal,[7],"1.08 fold enrichment (6-mer frequency, TF over GST control)"
GTCTAG,binding signal,[4],"1.48 fold enrichment (6-mer frequency, TF over GST control)"
GCAGAA,binding signal,[4],"1.15 fold enrichment (6-mer frequency, TF over GST control)"
same,binding signal,[5],"1.03 fold enrichment (6-mer frequency, TF over GST control)"
GCTGGA,binding signal,[4],"1.19 fold enrichment (6-mer frequency, TF over GST control)"
GATTCG,binding signal,[8],"1.04 fold enrichment (6-mer frequency, TF over GST control)"
same,binding signal,[4],"1.23 fold enrichment (6-mer frequency, TF over GST control)"
same,binding signal,[5],"1.16 fold enrichment (6-mer frequency, TF over GST control)"
same,binding signal,[9],"1.05 fold enrichment (6-mer frequency, TF over GST control)"
same,binding signal,[10],"1.02 fold enrichment (6-mer frequency, TF over GST control)"
same,binding signal,[11],"1.09 fold enrichment (6-mer frequency, TF over GST control)"
same,binding signal,[7],"1.06 fold enrichment (6-mer frequency, TF over GST control)"
same,binding signal,[12],"1.03 fold enrichment (6-mer frequency, TF over GST control)"
same,binding signal,[13],"1.06 fold enrichment (6-mer frequency, TF over GST control)"
same,binding signal,[14],"1 fold enrichment (6-mer frequency, TF over GST control)"
same,binding signal,[15],"1 fold enrichment (6-mer frequency, TF over GST control)"
same,binding signal,[16],"1.01 fold enrichment (6-mer frequency, TF over GST control)"
same,binding signal,[17],"1 fold enrichment (6-mer frequency, TF over GST control)"
